Assay results: PubChem BioAssay
For some of these results: Entries with a potency or affinity are not part of this list. Calls of active or inactive are those of the source. Unless noted, how the calls were made is not given here.

What was measured:
[1] = antimalarial activity against Dd2 strain (AID 2302;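 active means growth inhibition above 50% at the single 2 µM test dose, taken to imply half-maximal potency below 2 µM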;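 further: 0% = DMSO untreated growth and 100% = chloroquine plus artemisinin killed control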); conditions: P. falciparum Dd2 in RBCs, LDH growth readout, 72 h; at 2 µM; hits give high values
[2] = HepG2 cytotoxicity, primary screen, cytotoxicity control for P. falciparum antimalarial project, cell-based, ATP luminescence (AID 2303;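 active means inhibition above 50%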;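 further: 0% = DMSO wells and 100% = digitonin-killed cells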); conditions: HepG2 viability, 24-48 h, at 10 µM, hits give high values
[3] = biological target: L-lactate dehydrogenase (Plasmodium falciparum (isolate CDC / Honduras)) (UniProt Q27743); experiment: PfLDH activity inhibition – cell lysate, 3D7 strain, counter-screen for P. falciparum growth inhibition project (AID 2304);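 further: 0% = vehicle and 100% = reference inhibitor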; conditions: P. falciparum 3D7 crude extract, LDH APAD/NBT absorbance; at 2 µM; hits give high values
Sequence of L-lactate dehydrogenase (Plasmodium falciparum (isolate CDC / Honduras)) (Q27743 whole entry, looked up): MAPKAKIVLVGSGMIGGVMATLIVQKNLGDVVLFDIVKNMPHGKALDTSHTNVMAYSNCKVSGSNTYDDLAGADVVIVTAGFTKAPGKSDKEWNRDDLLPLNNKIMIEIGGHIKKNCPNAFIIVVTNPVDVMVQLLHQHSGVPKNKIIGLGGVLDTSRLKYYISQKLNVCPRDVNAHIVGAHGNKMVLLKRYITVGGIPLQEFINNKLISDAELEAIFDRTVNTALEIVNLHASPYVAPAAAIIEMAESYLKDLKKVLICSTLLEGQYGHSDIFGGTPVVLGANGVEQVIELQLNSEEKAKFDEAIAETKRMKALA

[4] = inhibition of 3D7 malaria parasite growth – strain 3D7 (AID 2306);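 further: 0% = DMSO wells and 100% = chloroquine plus artemisinin control wells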; conditions: P. falciparum 3D7 erythrocytic growth, LDH absorbance, 72 h; at 2 µM; hits give high values
[5] = biological target: Calcium-dependent protein kinase 1 (Plasmodium falciparum (isolate 3D7)) (UniProt P62344); experiment: PfCDPK1 kinase inhibitors, biochemical, TCAMS library (AID 1159585; cut-off not given, nearly all actives have IC50 up to about 0.98 µM;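 further: inhibitors leave more ATP so luminescence rises with inhibition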); conditions: recombinant PfCDPK1, Kinase-Glo ATP depletion luminescence
Sequence of Calcium-dependent protein kinase 1 (Plasmodium falciparum (isolate 3D7)) (P62344 whole entry, looked up): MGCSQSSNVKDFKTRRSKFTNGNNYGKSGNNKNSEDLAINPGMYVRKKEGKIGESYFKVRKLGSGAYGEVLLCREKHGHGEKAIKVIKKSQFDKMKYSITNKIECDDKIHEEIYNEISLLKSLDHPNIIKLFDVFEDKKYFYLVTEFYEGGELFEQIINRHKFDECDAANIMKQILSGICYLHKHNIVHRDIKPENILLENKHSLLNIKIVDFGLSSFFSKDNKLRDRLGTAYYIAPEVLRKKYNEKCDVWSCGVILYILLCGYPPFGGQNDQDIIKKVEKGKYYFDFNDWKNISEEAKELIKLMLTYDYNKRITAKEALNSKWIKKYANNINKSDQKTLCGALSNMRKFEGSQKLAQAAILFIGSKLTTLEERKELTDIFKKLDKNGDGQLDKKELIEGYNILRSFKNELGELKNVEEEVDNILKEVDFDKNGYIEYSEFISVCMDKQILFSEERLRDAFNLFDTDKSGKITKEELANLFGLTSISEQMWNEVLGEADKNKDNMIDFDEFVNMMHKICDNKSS

[6] = biological target: Plasmodium falciparum protein kinase 6 (PK6, PF3D7_1337100) (UniProt Q8IDW1); experiment: PfPK6 kinase inhibitors, biochemical, TCAMS library (AID 1159586); conditions: recombinant PfPK6, Kinase-Glo ATP depletion luminescence
Sequence of Plasmodium falciparum protein kinase 6 (PK6, PF3D7_1337100) (Q8IDW1 1-305): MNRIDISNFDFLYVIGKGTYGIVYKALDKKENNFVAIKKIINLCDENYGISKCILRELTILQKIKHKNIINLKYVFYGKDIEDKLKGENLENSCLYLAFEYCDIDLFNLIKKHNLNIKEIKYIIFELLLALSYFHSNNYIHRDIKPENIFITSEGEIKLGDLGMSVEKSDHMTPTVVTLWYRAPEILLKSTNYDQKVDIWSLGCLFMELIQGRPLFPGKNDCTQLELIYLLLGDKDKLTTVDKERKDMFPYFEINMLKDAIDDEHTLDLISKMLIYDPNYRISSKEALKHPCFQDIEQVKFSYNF

[7] = biological target: Protein kinase 7 (PK7), Plasmodium falciparum 3D7 (PF3D7_0213400) (UniProt Q7YTF7); experiment: inhibition of Plasmodium PK7 catalytic activity – biochemical, TCAMS antimalarial set, Kinase-Glo luminescence (AID 1159587); conditions: recombinant PfPK7, Kinase-Glo ATP depletion luminescence
Sequence of Protein kinase 7 (PK7), Plasmodium falciparum 3D7 (PF3D7_0213400) (Q7YTF7 1-343): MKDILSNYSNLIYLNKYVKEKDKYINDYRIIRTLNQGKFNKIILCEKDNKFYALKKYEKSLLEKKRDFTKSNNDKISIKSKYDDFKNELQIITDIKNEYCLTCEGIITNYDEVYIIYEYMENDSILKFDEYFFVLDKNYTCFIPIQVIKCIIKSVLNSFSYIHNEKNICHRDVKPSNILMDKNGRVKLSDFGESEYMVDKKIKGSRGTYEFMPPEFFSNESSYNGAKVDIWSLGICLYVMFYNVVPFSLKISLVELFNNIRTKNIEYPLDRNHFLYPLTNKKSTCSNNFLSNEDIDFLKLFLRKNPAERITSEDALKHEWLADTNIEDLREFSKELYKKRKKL

[8] = biological target: Calcium-dependent protein kinase 4 (Plasmodium falciparum (isolate 3D7)) (UniProt Q8IBS5); experiment: PfCDPK4 kinase inhibitors, biochemical, TCAMS library (AID 1159588; cut-off not given, nearly all actives have IC50 up to about 0.91 µM); conditions: recombinant PfCDPK4, Kinase-Glo ATP depletion luminescence
Sequence of Calcium-dependent protein kinase 4 (Plasmodium falciparum (isolate 3D7)) (Q8IBS5 whole entry, looked up): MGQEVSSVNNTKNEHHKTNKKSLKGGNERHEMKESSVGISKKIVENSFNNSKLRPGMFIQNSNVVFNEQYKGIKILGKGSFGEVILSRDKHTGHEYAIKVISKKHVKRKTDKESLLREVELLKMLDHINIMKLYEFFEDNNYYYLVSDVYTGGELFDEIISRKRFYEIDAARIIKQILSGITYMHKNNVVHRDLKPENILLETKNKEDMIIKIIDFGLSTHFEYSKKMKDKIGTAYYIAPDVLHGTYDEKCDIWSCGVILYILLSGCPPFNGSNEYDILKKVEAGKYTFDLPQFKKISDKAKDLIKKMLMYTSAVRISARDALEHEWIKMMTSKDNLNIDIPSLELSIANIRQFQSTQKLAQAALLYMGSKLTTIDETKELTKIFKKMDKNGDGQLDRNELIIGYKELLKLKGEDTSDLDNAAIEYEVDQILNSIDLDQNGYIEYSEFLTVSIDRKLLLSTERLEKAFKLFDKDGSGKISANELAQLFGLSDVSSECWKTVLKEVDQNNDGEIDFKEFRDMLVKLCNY

COc1ccc(-c2cccc(NC(=O)c3ccc(Cl)cc3)c2)cc1CN1CCC(O)CC1
inactive: growth inhibition [1] 43% | inhibition [3] 3% | outcome [5] | outcome [6] | outcome [7] | outcome [8]
active: inhibition [2] 51% | growth inhibition [4] 100%

N#Cc1c(-c2ccccc2)cn2c1[nH]c(=O)c1ccccc12
active: growth inhibition [1] 95% | growth inhibition [4] 92%
inactive: inhibition [2] -1% | inhibition [3] 1% | outcome [5] | outcome [6] | outcome [7] | outcome [8]

COc1ccccc1-c1cccc(CNC2CCN(CC3Cn4c(=O)ccc5ccc(F)c3c54)CC2)c1 (centres undefined)
inactive: growth inhibition [1] -1% | inhibition [2] 30% | inhibition [3] 3% | outcome [5] | outcome [6] | outcome [7] | outcome [8]
active: growth inhibition [4] 91%

O=C(Nc1cc(Cl)ccc1O)c1cnn2c(C(F)(F)F)cc(-c3cccs3)nc12
inactive: inhibition [2] 8% | inhibition [3] 1% | outcome [5] | outcome [6] | outcome [7] | outcome [8]
active: growth inhibition [1] 74% | growth inhibition [4] 100%

COc1cc(NC2CCCC(NCc3cn(S(=O)(=O)c4ccccc4)c4ccccc34)C2)nc2ccccc12 (centres undefined)
active: growth inhibition [1] 61% | growth inhibition [4] 100%
inactive: inhibition [2] 4% | inhibition [3] 2% | outcome [5] | outcome [6] | outcome [7] | outcome [8]

CCCN(CCCCNC(=O)c1ccc(-c2cccnc2)cc1)C1CCc2c(O)cccc2C1 (centres undefined)
active: growth inhibition [4] 87%
inactive: growth inhibition [1] 16% | inhibition [2] -1% | inhibition [3] 0% | outcome [5] | outcome [6] | outcome [7] | outcome [8]

CN1CCN(Cc2ccc(-c3cc4c(Nc5ccc(OCc6cccc(F)c6)c(Cl)c5)ncnc4s3)[nH]2)CC1
active: growth inhibition [1] 99% | growth inhibition [4] 101%
inactive: inhibition [2] 23% | inhibition [3] 2% | outcome [5] | outcome [6] | outcome [7] | outcome [8]

Cc1cccc2[nH]c(-c3cccc(-c4ccc(CN5CCCC5CN)cc4)c3)nc12 (centres undefined)
inactive: growth inhibition [1] 47% | inhibition [2] 19% | inhibition [3] 3% | outcome [5] | outcome [6] | outcome [7] | outcome [8]
active: growth inhibition [4] 101%

CC(Sc1nc(-c2ccccc2)c(-c2ccccc2)o1)C(=O)NC1CC1 (centres undefined)
inactive: inhibition [2] 13% | inhibition [3] -2% | outcome [5] | outcome [6] | outcome [7] | outcome [8]
active: growth inhibition [1] 91% | growth inhibition [4] 94%

CC(C)NCc1ccc(-c2ccc(-c3nc4ccc(F)cc4[nH]3)cc2)cc1
inactive: inhibition [2] 14% | inhibition [3] -5% | outcome [5] | outcome [6] | outcome [7] | outcome [8]
active: growth inhibition [1] 100% | growth inhibition [4] 101%

CC(C)c1cn2c3c(cc(C(=O)N[C@@H](Cc4ccccc4)[C@H](O)CNC4CCOCC4)cc13)N(C)S(=O)(=O)CC2
active: growth inhibition [1] 99% | growth inhibition [4] 98%
inactive: inhibition [2] 9% | inhibition [3] -6% | outcome [5] | outcome [6] | outcome [7] | outcome [8]

O=S(=O)(Nc1cccc(F)c1CNCc1ccccn1)c1ccc(Cl)c(Cl)c1
active: growth inhibition [4] 92%
inactive: growth inhibition [1] 34% | inhibition [2] 45% | inhibition [3] -5% | outcome [5] | outcome [6] | outcome [7] | outcome [8]

Cc1ccc(C)c(CN2CCC(CNC(=O)c3cc4ccc5cccnc5c4[nH]3)CC2)c1
active: growth inhibition [4] 95%
inactive: growth inhibition [1] 10% | inhibition [2] 25% | inhibition [3] -3% | outcome [5] | outcome [6] | outcome [7] | outcome [8]

N#Cc1cccc(C(O)CN(Cc2ccccc2)Cc2ccccc2)c1 (centres undefined)
active: growth inhibition [1] 100% | growth inhibition [4] 101%
inactive: inhibition [2] 12% | inhibition [3] 1% | outcome [5] | outcome [6] | outcome [7] | outcome [8]

COc1c(C)cc(I)cc1CNCCCNc1cc(=O)c2ccccc2[nH]1
active: growth inhibition [4] 84%
inactive: growth inhibition [1] -2% | inhibition [2] -1% | inhibition [3] 2% | outcome [5] | outcome [6] | outcome [7] | outcome [8]

Cc1cc(N2CC=CCC2)nc(/N=C(\N)Nc2ccc(Br)cc2)n1
active: growth inhibition [4] 98%
inactive: growth inhibition [1] 41% | inhibition [2] 10% | inhibition [3] -3% | outcome [5] | outcome [6] | outcome [7] | outcome [8]

c1cc(CNCC2CCCO2)cc(-c2cccc(-c3nc4ccccc4[nH]3)c2)c1 (centres undefined)
inactive: growth inhibition [1] 7% | inhibition [2] 15% | inhibition [3] 3% | outcome [5] | outcome [6] | outcome [7] | outcome [8]
active: growth inhibition [4] 100%

c1cc(CNCCc2ccncc2)cc(-c2csc(-c3nc4ccccc4[nH]3)c2)c1
inactive: inhibition [2] 16% | inhibition [3] -8% | outcome [5] | outcome [6] | outcome [7] | outcome [8]
active: growth inhibition [1] 99% | growth inhibition [4] 100%

CN(Cc1ccncc1)C(Cc1ccccc1)C1CCN(Cc2ccc(O)c(Cl)c2)CC1 (centres undefined)
active: growth inhibition [1] 97% | growth inhibition [4] 96%
inactive: inhibition [2] 22% | inhibition [3] -4% | outcome [5] | outcome [6] | outcome [7] | outcome [8]

CCOC(=O)c1[nH]c(-c2cccnc2)nc1NC(=S)NCc1ccccc1
active: growth inhibition [1] 100% | growth inhibition [4] 101%
inactive: inhibition [2] 10% | inhibition [3] 1% | outcome [5] | outcome [6] | outcome [7] | outcome [8]

CN1C(C)(C)CC(NC(=O)c2ccc(-c3nc4ccc(Cl)cc4[nH]3)cc2)CC1(C)C
inactive: growth inhibition [1] 36% | inhibition [2] 23% | inhibition [3] -3% | outcome [5] | outcome [6] | outcome [7] | outcome [8]
active: growth inhibition [4] 99%

CCN(CC)S(=O)(=O)c1ccc(CCOCCCCCNCC(O)c2cc(Cl)c(N)c(Cl)c2)s1 (centres undefined)
inactive: inhibition [2] 35% | inhibition [3] -10% | outcome [5] | outcome [6] | outcome [7] | outcome [8]
active: growth inhibition [1] 80% | growth inhibition [4] 96%

CCN1CCC(N(Cc2ccc(-c3ccc(C(F)(F)F)cc3)cc2)C(=O)Cn2c(CCc3cccc(F)c3F)cc(=O)c3cn(C)nc32)CC1
inactive: inhibition [2] 27% | inhibition [3] 2% | outcome [5] | outcome [6] | outcome [7] | outcome [8]
active: growth inhibition [1] 87% | growth inhibition [4] 95%

OCCCCCCN=Cc1[nH]c(=S)sc1O
inactive: growth inhibition [1] 1% | inhibition [2] 7% | inhibition [3] 4% | outcome [5] | outcome [6] | outcome [7] | outcome [8]
active: growth inhibition [4] 91%

COc1cc2c(cc1C(F)(F)F)N(C(=O)Nc1cccc(-c3ccc(CN(C)C)cc3)c1)CC2
active: growth inhibition [1] 93% | inhibition [2] 95% | growth inhibition [4] 101%
inactive: inhibition [3] 1% | outcome [5] | outcome [6] | outcome [7] | outcome [8]

Cc1nc(N)nc(N)c1OCCCCCCOc1ccccc1
inactive: growth inhibition [1] -3% | inhibition [3] -2% | outcome [5] | outcome [6] | outcome [7] | outcome [8]
active: inhibition [2] 59% | growth inhibition [4] 95%

N#Cc1ccc(N2C[C@@H](OCc3ccccc3)C[C@H]2C(=O)NCCC(c2ccccc2)c2ccccc2)c2ccccc12
inactive: inhibition [2] 11% | inhibition [3] -6% | outcome [5] | outcome [6] | outcome [7] | outcome [8]
active: growth inhibition [1] 96% | growth inhibition [4] 93%

COc1cccc(Nc2nccc(NCC(O)c3cccc(C(F)(F)F)c3)n2)c1 (centres undefined)
active: growth inhibition [4] 96%
inactive: growth inhibition [1] 27% | inhibition [2] 6% | inhibition [3] -4% | outcome [5] | outcome [6] | outcome [7] | outcome [8]

COc1cc(CNCCCNc2nc3ncccc3[nH]2)c2[nH]cc(Br)c2c1
active: growth inhibition [4] 92%
inactive: growth inhibition [1] 3% | inhibition [2] 12% | inhibition [3] 8% | outcome [5] | outcome [6] | outcome [7] | outcome [8]

CC(=O)Oc1c(C2C=CCCC2)c(OC(C)=O)c2ccccc2c1OC(C)=O (centres undefined)
active: growth inhibition [1] 79% | growth inhibition [4] 95%
inactive: inhibition [2] 10% | inhibition [3] 7% | outcome [5] | outcome [6] | outcome [7] | outcome [8]

CC(=O)Nc1ccc(C(=O)Nc2cccc(-c3cccc(-c4nc5ccccc5[nH]4)c3)c2)cn1
inactive: inhibition [2] 3% | inhibition [3] -2% | outcome [5] | outcome [6] | outcome [7] | outcome [8]
active: growth inhibition [1] 100% | growth inhibition [4] 101%

COc1ccc(O)c(Cc2cnc3nc(N)nc(N)c3c2C)c1
inactive: inhibition [3] 5% | outcome [5] | outcome [6] | outcome [7] | outcome [8]
active: growth inhibition [1] 74% | inhibition [2] 56% | growth inhibition [4] 94%

CSCCC(C(=O)O)N1C(=O)c2ccccc2C1=O (centres undefined)
inactive: growth inhibition [1] -3% | inhibition [2] -4% | inhibition [3] -1% | outcome [5] | outcome [6] | outcome [7] | outcome [8]
active: growth inhibition [4] 91%

O=C(NCC1CCCCC1)c1cc(=O)c2ccccc2o1
inactive: inhibition [2] -1% | inhibition [3] -2% | outcome [5] | outcome [6] | outcome [7] | outcome [8]
active: growth inhibition [1] 77% | growth inhibition [4] 98%

COc1cc2nccc(Nc3ccc4c(cnn4Cc4cccc(F)c4)c3)c2cc1OC
inactive: inhibition [2] 29% | inhibition [3] -6% | outcome [5] | outcome [6] | outcome [7] | outcome [8]
active: growth inhibition [1] 99% | growth inhibition [4] 101%

O=C(Nc1ccc2c(c1)CCN2C1CCN(Cc2ccc(O)cc2)C1)c1ccco1 (centres undefined)
inactive: inhibition [2] 0% | inhibition [3] -2% | outcome [5] | outcome [6] | outcome [7] | outcome [8]
active: growth inhibition [1] 63% | growth inhibition [4] 97%

COc1ccc(-n2ccnc2SCC(=O)Nc2cccc(C(F)(F)F)c2)c(OC)c1
active: growth inhibition [1] 88% | growth inhibition [4] 98%
inactive: inhibition [2] -10% | inhibition [3] 3% | outcome [5] | outcome [6] | outcome [7] | outcome [8]

COc1ccc(CN(C)CCCc2ccc(NC(=O)c3cc4ccccc4[nH]3)cc2)cc1OC
active: growth inhibition [4] 97%
inactive: growth inhibition [1] 31% | inhibition [2] 39% | inhibition [3] -5% | outcome [5] | outcome [6] | outcome [7] | outcome [8]
